Source: PubChem (National Center for Advancing Translational Sciences (NCATS))
Only some compounds are listed: those with a hit (about 19% of all), similar ones and a draw of the others.
Giardia killer = Giardia lamblia killing; 340,000 compounds, 0.15% hits; activity change, % at 7.66 µM, hits read low; Giardia lamblia trophozoite viability; AID 540267; in the data active means activity change below about -80%; inconclusive means between about -30% and that limit;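 further: parasites exposed to compound for two days anaerobically before the ATP read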
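Killing of trophozoites was scored by loss of ATP luminescence after a 48 hrs anaerobic exposure to compounds at 37 deg C, using 100 cells per well.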
ELG1 repair inh = inhibitors of ELG1-dependent DNA repair in HEK293T cells; HEK293T ELG1-luciferase reporter, luminescence, 16 h; DNA damage induced by 5-fluorouridine; Potency, µM (titrated, usually from 46.1 µM), for inactives: at the top dose activity change, negative = inhibition, actives largely listed as inhibitors; 330,000 compounds, 2.3% hits; further: potency means the concentration at half of the fitted maximal effect; nearly all actives have a fitted effect of over 55% in size
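Luminescence from the luciferase reporter, measured 30 min after ONE-Glo reagent at room temperature, was the read-out. Beforehand, 2,000 cells per well were exposed for 16 hr at 37 °C to 5-fluorouridine together with compound or vehicle.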
TDP1 block = blocks human tyrosyl-DNA phosphodiesterase 1; Q9NUW8; recombinant TDP1, AlphaScreen DNA substrate cleavage; Potency, µM (doses to about 130 µM), inactives show at the highest dose activity change, negative = inhibition, actives largely listed as inhibitors; 350,000 compounds, 0.28% hits; further: potency means the concentration at half of the fitted maximal effect; nearly all actives have a fitted effect of over 40% in size
Target sequence (Q9NUW8 whole entry, looked up): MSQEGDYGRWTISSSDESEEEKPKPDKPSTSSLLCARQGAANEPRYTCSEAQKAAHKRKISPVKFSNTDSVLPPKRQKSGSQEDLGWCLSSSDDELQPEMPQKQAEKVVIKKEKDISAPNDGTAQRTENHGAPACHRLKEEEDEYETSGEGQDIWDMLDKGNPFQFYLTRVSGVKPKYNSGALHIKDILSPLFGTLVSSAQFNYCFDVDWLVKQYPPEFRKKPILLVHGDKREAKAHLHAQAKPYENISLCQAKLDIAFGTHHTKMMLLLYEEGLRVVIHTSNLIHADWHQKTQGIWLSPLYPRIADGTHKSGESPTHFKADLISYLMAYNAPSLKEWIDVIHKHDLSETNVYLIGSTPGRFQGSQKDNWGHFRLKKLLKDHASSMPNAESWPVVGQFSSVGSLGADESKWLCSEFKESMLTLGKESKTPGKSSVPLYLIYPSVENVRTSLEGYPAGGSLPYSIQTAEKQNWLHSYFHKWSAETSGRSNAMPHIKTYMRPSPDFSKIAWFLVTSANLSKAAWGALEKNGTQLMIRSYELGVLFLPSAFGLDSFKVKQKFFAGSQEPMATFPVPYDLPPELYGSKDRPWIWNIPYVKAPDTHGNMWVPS
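Recombinant E. coli-expressed Tdp1 (1 nM) preincubated with compound 15 min at RT, then 5'-biotin/3'-phosphotyrosine-FITC DNA substrate (15 nM) added for 5 min. AlphaScreen beads (10 ug/ml) added, 10 min RT; tyrosine-FITC cleavage read as signal loss.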
IL-1B inflam inh = inhibitors of inflammasome signaling (IL-1 beta secretion) | THP-1 LPS/ATP IL-1B secretion, AlphaLISA, 16 h; active compounds read low | activity change, % at 57.5 µM | 360,000 compounds, 4.7% hits; in the data active means activity change below about -50%; inconclusive means mostly about -30% to -49%
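Secreted IL-1B measured by AlphaLISA bead assay after 16 h compound exposure of THP-1 cells; compounds (final up to 57.5 uM) added 1 h before LPS (250 ng/mL) and ATP (1.25 mM) stimulation; lower signal means less secretion.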
TDP1 cell noCPT = qHTS for Inhibitors of human tyrosyl-DNA phosphodiesterase 1 (TDP1): qHTS in cells in absence of CPT | DT40 Tdp1-/- hTDP1 cells, no CPT, ATP luminescence, 48 h | 420,000 compounds, 15% hits | AID 686978, 2013 | Potency, µM (highest dose often 46.2 µM), for inactives: top-dose activity change, negative = growth inhibition, usual class: inhibitors; further: potency means the concentration at half of the fitted maximal effect; nearly all actives have a fitted effect of over 55% in size
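Cells were dispensed at 400 per well, compounds added by pin tool, plates incubated ≥48 hr at 37 °C, then CellTiter-Glo added for 30 min at room temperature before luminescence reading. Line: DT40 Tdp1-/- complemented with hTDP1; camptothecin omitted.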
DT40 TDP1 CPT = growth inhibition of DT40 Tdp1-/-;hTDP1 cells with camptothecin (screen for TDP1 inhibitors); Potency, µM (highest dose often 46.2 µM), inactives show at the highest dose activity change, negative = growth inhibition, hits mostly inhibitors; 420,000 compounds, 12% hits; chicken DT40 Tdp1-/-;hTDP1 cells + 20 nM CPT, ATP luminescence, 48 h; AID 686979; further: potency means the concentration at half of the fitted maximal effect; nearly all actives have a fitted effect of over 55% in size
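Chicken DT40 Tdp1-/- cells stably complemented with human TDP1 were seeded at 400 cells/well in medium containing 20 nM camptothecin, exposed to pin-transferred compounds, and grown at 37 °C for at least 48 hr. Viability was read as ATP luminescence.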
* marks the source's active call; other numbers are inactive results; i = inactive; ? = inconclusive; · = not tested or not shown; [ ] = dose if it differs, or a comment. Unless noted, the call rests on the fitted dose curve; in most records, active means well fitted curve in the direction sought with a large enough effect; inconclusive means small, poorly fitted or top-dose-only effect, or another doubt; inactive means no such curve, though single readings can be large; an effect the other way counts as inactive or inconclusive. On the % scale 0 is the no-effect control and ±100 the full control effect.

SMILES | Giardia killer | ELG1 repair inh | TDP1 block | IL-1B inflam inh | TDP1 cell noCPT | DT40 TDP1 CPT
CC(=O)N(C)c1nc(-c2ccc(Cl)cc2)cs1 | -2 | ? | 0% | -2 | -11% | -25%
Cc1ccccc1NC(=O)CSc1nnc(-c2cccc(Cl)c2)o1 | · | · | -6% | · | -1% | -12%
C/C(=N\Nc1ncc(Br)cn1)c1cccc([N+](=O)[O-])c1 | -5 | 2% | · | -73* | 13% | -16%
Cc1c(CN2CCCC(C(=O)Nc3cccc(-n4cccn4)c3)C2)cnn1C (stereo not given) | 42 | 10% | 3% | 1 | -6% | -11%
CCCCCCCN1C(Nc2ccccc2)=NC[C@@H]1Cc1ccccc1 | 4 | -23% | · | -16 | 18µM* | ?
OCC1(CCOc2ccccc2)CCN(C2Cc3ccccc3C2)CC1 | 17 | 4% | 3% | ? | -6% | ?
CCN(CC)S(=O)(=O)c1ccc2nc(NC(=O)c3cccnc3)sc2c1 | · | · | 3% | · | ? | 21µM*
Cc1cc(C)n2nc(SCC(=O)c3c(N)n(CC(C)C)c(=O)n(C)c3=O)nc2n1 | -24 | ? | -3% | 47 | ? | ?
CCC(=O)CC(NC(=O)OC)c1ccccc1 (stereo not given) | · | · | -1%[21 µM] | · | · | ·
COc1cc(Cl)c(CNC[C@H]2O[C@@H](n3cnc4c(N)ncnc43)[C@H](O)[C@@H]2O)c(Cl)c1O | 34 | ? | 0%[56.1 µM] | 37 | -24% | -3%
CC(=O)NC(C)(c1ccccc1)c1nc(/C=C/c2ccccc2)cs1 (stereo not given) | · | · | · | -15 | 16µM* | ?
COc1ccc(-c2ccc(CN3C(C)C(=O)N(Cc4cn(CCC5OCCO5)nn4)CCS3(=O)=O)cc2)cc1 (stereo not given) | · | · | · | -7 | 23µM* | 9.2µM*
COc1cccc(CS(=O)(=O)c2nnnn2CC(C)C)c1 | · | · | 7% | · | · | ·
O=C(Nc1ccc([N+](=O)[O-])cc1)c1cccc(S(=O)(=O)Nc2ccccn2)c1 | 19 | ? | 1% | 33 | ? | -19%
CCCOc1nc2c(c(=O)n(C)c(=O)n2C)n1Cc1cccc2ccccc12 | 0 | 16µM* | 2% | -16 | 6.5µM* | 12µM*
CN(C)Cc1c(C(=O)N/N=C/c2cccc(OCc3c(F)cccc3Cl)c2)nnn1-c1nonc1N | 4 | 1% | 4% | 0 | 7.3µM* | 9.2µM*
CN(C(=O)c1cc2c(Cl)nc3ccccc3c2s1)c1cccc(C(F)(F)F)c1 | · | · | 5% | · | -21% | -4%
COCOc1c2c(c(OCOC)c3c(OCOC)cccc13)/C(=N/NS(C)(=O)=O)C1=C2CCCC1 | · | · | 7% | · | · | ·
CCOC(=O)C1CCCN(c2nc3c(S(=O)(=O)c4ccc(Br)cc4)nnn3c3ccsc23)C1 (stereo not given) | · | · | 0% | · | ? | ?
O=C(c1ccc(N2CCCCC2)c([N+](=O)[O-])c1)N1CCN(S(=O)(=O)c2ccccc2)CC1 | -25 | -6% | · | ? | ? | ?
O=C(c1c(F)cccc1F)N1CCN(CCOc2ccccc2)CC1 | 12 | 21µM* | · | -3 | ? | -28%
O=C(CCC(=O)N1CCN(c2ccccc2F)CC1)c1ccc(F)cc1 | -13 | 8% | -1% | -6 | ? | 1%
C=CCn1c(-c2cc(-c3ccccc3)sc2N)n[nH]c1=S | -18 | -7% | 11% | 13 | ? | 11%
Brc1cccc(-c2nnc(SCc3ccon3)n2-c2ccccc2)c1 | 3 | -11% | 8% | -15 | 15µM* | ?
CC1=Nc2cc(C(=O)NCC3CCCO3)ccc2Sc2ccc(C)cc21 (stereo not given) | 21 | -1% | 2% | 6 | 0.92µM* | 0.58µM*
SMILES | Giardia killer | ELG1 repair inh | TDP1 block | IL-1B inflam inh | TDP1 cell noCPT | DT40 TDP1 CPT
CCOc1ccccc1N(C(=O)c1snc(C(N)=O)c1N)C(C(=O)NCc1ccccc1)c1ccc(O)cc1 (stereo not given) | -13 | -19% | 15% | -67* | ? | 23µM*
CCOc1ccc(-c2c(C)sc3nc[nH]c(=O)c23)cc1 | 22 | -27% | · | 21 | 16µM* | ?
Cc1ccc(S(=O)(=O)N2CCCCC2)cc1C(=O)N(CCc1ccccc1)Cc1ccccc1 | -11 | -18% | -13% | -14 | 10µM* | 8.2µM*
CC(C)c1ccc(C2Sc3ccccc3NC3=C2C(=O)c2ccccc23)cc1 (stereo not given) | · | · | · | · | 16µM* | 16µM*
Cc1ccc(C)c(CN2C(=O)c3ccccc3S(=O)(=O)c3ccc(C(=O)N4CCOCC4)cc32)c1 | · | · | 5% | · | -25% | -14%
O=C(Nc1ccc(Br)cc1)c1ccccc1Br | 0 | ? | 1% | -56* | 19% | -10%
C(=N\NC(=Nc1ccccc1)c1ccccn1)/c1ccccn1 | 7 | ? | 0% | 30 | 10µM* | 10µM*
Cc1cccc(NC(=S)NC2CCCC2)n1 | 3 | ? | -5% | 16 | ? | ?
CNC(=O)c1ccsc1NC(=O)C1CCN(S(=O)(=O)c2ccc(Cl)s2)CC1 | 18 | 18µM* | 0% | 23 | ? | 16µM*
Cc1cccc[n+]1CC(=O)Nc1ccc([N+](=O)[O-])cc1Cl | 55 | -11% | 4% | 11 | -11% | ?
Cc1cc(OCC(=O)NC(Cc2ccc(Cl)cc2)C(=O)O)c2c(C)c(C)c(=O)oc2c1 (stereo not given) | 7 | ? | · | -18 | ? | ?
O=C(Nc1ccc(F)cc1F)NC1CCN(S(=O)(=O)c2ccc(F)cc2)CC1 | 8 | 4% | 2% | -9 | ? | -21%
Cc1cccc(NC(=O)CN2C(=O)S/C(=C\c3ccc(-c4cccc(C(=O)O)c4C)o3)C2=O)c1 | 0 | -2% | 25µM* | 20 | -13% | -4%
O=C(CCS(=O)(=O)c1ccc(Br)cc1)Nc1ccc(Cl)c(C(F)(F)F)c1 | · | · | -13% | · | 21µM* | ?
COc1cc(CNCCO)cc(Br)c1OCc1ccccc1 | 9 | -42% | -2% | -1 | -24% | -11%
C=CCNC(=O)c1ccc(Cn2c(=S)[nH]c3cc4c(cc3c2=O)OCO4)cc1 | 10 | ? | 3% | 29 | -27% | ?
Cc1sc2nc(CN3CCOCC3)nc(N3CCOCC3)c2c1C | -19 | ? | 3% | -1 | ? | 1%
Cc1ccc(/C=N/NC(=O)c2cccc(NC(=O)c3ccccc3C)c2)o1 | -7 | 1% | 5% | 0 | -24% | 0%
